Screens (PubChem)
HIV RNase H inh: inhibitors of HIV-1 reverse transcriptase RNase H. P04585. RT-RNase H RNA/DNA duplex cleavage, fluorescence. inhibition, % at 10 µM. 1.9% of 65,000 active; in the data active = inhibition above about 50%
An asterisk follows results filed as active. The entries come from a sample that favours hits as a whole.

Results for CC1=C(C(=O)NCc2ccccc2)C(c2cccs2)n2ncnc2N1 (centres undefined) ?
HIV RNase H inh: -5

Results for O=C(c1ccc(Cl)s1)N1CCN(c2ccccc2)CC1 ?
HIV RNase H inh: -5

How did CCc1nnc(NC(=O)CSc2nnc(Cc3ccccc3)o2)s1 do in these assays?
HIV RNase H inh: -18

What do the screens show for `O=C(NC1CCCCC1)C(c1ccncc1)N(CC1CCCO1)C(=O)C(F)(F)F` (centres undefined)?
HIV RNase H inh: -4

What do the screens show for `Cc1ccc(-n2c(SCC(=O)Nc3ccc4c(c3)OCCO4)nnc2-c2ccco2)cc1`?
HIV RNase H inh: -14

Results for COc1ccc(CNC(=O)c2c(O)c3cccc4c3n(c2=O)CCC4)cc1 ?
HIV RNase H inh: -14

What do the screens show for `CCCCNC(=O)c1sc(=S)n2c1[nH]c(=O)c1ccccc12`?
HIV RNase H inh: 11

What do the screens show for `O=C(c1ccc2c(=O)n(Cc3ccc4c(c3)OCO4)c(=S)[nH]c2c1)N1CCCCC1`?
HIV RNase H inh: 61*

Results for COc1ccc(C2C(C(C)=O)=C(C)N=c3s/c(=C\c4ccc5c(c4)OCO5)c(=O)n32)c(OC)c1 (centres undefined) ?
HIV RNase H inh: 58*

How did O=C(CSc1nc2ncccc2[nH]1)c1ccc(F)cc1 do in these assays?
HIV RNase H inh: 6

How did CC12CCC(C(=O)N3CCN(C(=O)C45CCC(C)(C(=O)O4)C5(C)C)CC3)(OC1=O)C2(C)C do in these assays?
HIV RNase H inh: -4

How did O=C(CSc1nnc(-c2ccccn2)n1Cc1ccccc1)NC1CCCC1 do in these assays?
HIV RNase H inh: 1

Results for Cc1c(NC(=O)COC(=O)Cc2ccc(Cl)cc2)c(=O)n(-c2ccccc2)n1C ?
HIV RNase H inh: 2

How did Cc1nnc(NC(=O)c2ccc(-c3cccc(C(F)(F)F)c3)o2)s1 do in these assays?
HIV RNase H inh: 57*

How did COc1ccc(N2Cc3ccccc3C2)cc1Cl do in these assays?
HIV RNase H inh: 55*

What do the screens show for `CCOC(=O)N1CCC(N2C(=O)c3ccccc3C2Nc2cc(C(=O)OC)cc(C(=O)OC)c2)CC1` (centres undefined)?
HIV RNase H inh: -3

Results for COc1ccc(S(=O)(=O)Nc2cc(C)c(O)cc2C(C)C)cc1 ?
HIV RNase H inh: 55*

Results for c1ccc(Cc2nnc3sc(-c4cccnc4)nn23)cc1 ?
HIV RNase H inh: 3

How did CSc1nc2[nH]c3c(c2c2nncn12)CC(C)(C)OC3 do in these assays?
HIV RNase H inh: 9

How did CCCC(=O)Nc1ccc(Cl)c(NC(=O)c2ccco2)c1 do in these assays?
HIV RNase H inh: -3

Results for COc1cccc(-c2nnc(NC(=O)c3ccc(S(=O)(=O)N4CCOCC4)cc3)o2)c1 ?
HIV RNase H inh: 23

Results for OCCN(CCO)c1ncnc2c1sc1nc(N3CCOCC3)c3c(c12)CCCC3 ?
HIV RNase H inh: -44

Results for c1ccc(CSc2nncn2-c2ccccn2)cc1 ?
HIV RNase H inh: -5

What do the screens show for `CC(C)c1ccc(S(=O)(=O)N2CCN(C(=O)c3cccc(F)c3)CC2)cc1`?
HIV RNase H inh: 1

What do the screens show for `S=P(c1ccc(N2CCOCC2)cc1N1CCOCC1)(N1CCOCC1)N1CCOCC1`?
HIV RNase H inh: 88*

How did CCOc1ccc(NC(=O)CN(C)CC(=O)NC2CCCc3ccccc32)cc1OCC (centres undefined) do in these assays?
HIV RNase H inh: -1

Results for COCc1c(C(N)=O)nnn1-c1nonc1N ?
HIV RNase H inh: 6

What do the screens show for `COc1cc(NC(=O)CN2C(=O)c3ccccc3S2(=O)=O)c(OC)cc1Cl`?
HIV RNase H inh: -9

What do the screens show for `COC(=O)c1cc(S(=O)(=O)N2CCOCC2)c(N2CCOCC2)cc1N1CCOCC1`?
HIV RNase H inh: 3

How did O=C(c1nc(-c2ccccc2)n(-c2ccccc2)n1)N1CCCCCC1 do in these assays?
HIV RNase H inh: -5

What do the screens show for `CC(=O)C1=C(C)NC(SCC(=O)c2ccc(Cl)cc2)=C(C#N)C1c1ccco1` (centres undefined)?
HIV RNase H inh: -45

Results for COC(=O)CSc1nnc(CNc2ccc(OC)cc2)n1C ?
HIV RNase H inh: 3

Results for OCc1nn2c(c1Br)NC(c1ccccc1)CC2C(F)(F)F (centres undefined) ?
HIV RNase H inh: -8

What do the screens show for `CCOc1ccc(OCC(=O)Nc2ccc(S(=O)(=O)Nc3cc(C)nc(C)n3)cc2)cc1`?
HIV RNase H inh: 52*

What do the screens show for `O=C(CN1CCN(S(=O)(=O)c2ccc(Br)cc2)CC1)Nc1ccc2c(c1)OCO2`?
HIV RNase H inh: 1

What do the screens show for `Clc1ccccc1-c1nnc2sc(-c3ccncc3)nn12`?
HIV RNase H inh: -63

What do the screens show for `c1cncc(-c2nc(-c3ccc4c(c3)OCO4)cs2)c1`?
HIV RNase H inh: -42

How did CC1CCCCN1CCNC(=O)c1cnn2ccccc12 (centres undefined) do in these assays?
HIV RNase H inh: -7

Results for CCc1ccccc1NC1=NCC(=O)N1Cc1ccccc1 ?
HIV RNase H inh: -30

What do the screens show for `COC(=O)c1nn2c(C(F)(F)F)cc(-c3ccc(Br)o3)nc2c1Br`?
HIV RNase H inh: 64*

What do the screens show for `COc1ccc(N2C(=O)C(Cl)=C(N(CCO)Cc3ccccc3)C2=O)cc1`?
HIV RNase H inh: 30

What do the screens show for `Cc1nc2sc(C(c3cccs3)N3CCC(C(N)=O)CC3)c(O)n2n1` (centres undefined)?
HIV RNase H inh: -2

Results for Cc1cc(N2CCCC2)ccc1/C=N/n1cnnc1 ?
HIV RNase H inh: -21

Results for CCCCCc1nnc(NC(=O)C2CCCO2)s1 (centres undefined) ?
HIV RNase H inh: 64*

Results for CN(C(=O)c1cccnc1)c1nnc(-c2cccnc2)s1 ?
HIV RNase H inh: 66*

How did Cc1ccc(N2CCN(c3cc(C)nc4nc(C)nn34)CC2)c(C)c1 do in these assays?
HIV RNase H inh: 1

What do the screens show for `O=C1NCCCc2c1oc1ccc(O)cc21`?
HIV RNase H inh: 1

Results for COC(=O)c1cc2nc(-c3ccc(OC)cc3)cc(C(F)(F)F)n2n1 ?
HIV RNase H inh: 4

What do the screens show for `CC(C)n1c(-c2ccco2)csc1=Nc1cccnc1`?
HIV RNase H inh: -36

How did CC(=O)c1cccc(NC(=O)Nc2ccc3c(c2)N(C)C(=O)CS3)c1 do in these assays?
HIV RNase H inh: -18

What do the screens show for `O=C(CSc1nnnn1-c1ccc2c(c1)OCCO2)Nc1nc2c(s1)CCCC2`?
HIV RNase H inh: -5

What do the screens show for `COc1ccc(N2CCN(CCNC(=O)c3c(C)cc(=O)oc3C)CC2)cc1`?
HIV RNase H inh: 19

What do the screens show for `Cn1c(=O)c2c(SCc3cccc(C(F)(F)F)c3)nc(-c3ccco3)nc2n(C)c1=O`?
HIV RNase H inh: 37

Results for COc1ccc(N(Cc2cc(=O)[nH]c3ccccc23)C(=O)c2ccco2)cc1 ?
HIV RNase H inh: 9

What do the screens show for `CCOC(=O)C1=C(C)OC(N)=C(C#N)C1c1ccoc1` (centres undefined)?
HIV RNase H inh: -89

How did COc1ccc(-c2nnc(NC(=O)c3ccc(S(=O)(=O)N4CCCc5ccccc54)cc3)o2)cc1 do in these assays?
HIV RNase H inh: 52*

Results for O=c1c2ccccc2n2nnnc2n1-c1ccccc1 ?
HIV RNase H inh: -14
